Measurements taken from PubChem BioAssay (NCATS).
Inconclusive results are not listed. Entries that show only a call come without a potency. Active and inactive are the calls of the source. The call rests on the fitted dose curve; in most records, active means well fitted cell-killing curve with a large enough effect; inconclusive means small, poorly fitted or top-dose-only effect; inactive means flat fitted curve, though single readings scatter.

Test: Cell Viability - LYMP2-023 (AID 975); further: nearly all actives have a fitted effect of over 55% in size
Settings: LYMP2-023 lymphoblastoid cell viability; series mostly up to 92.2 µM
From the text: NIH Chemical Genomics Center [NCGC]
NIH Molecular Libraries Screening Centers Network [MLSCN]
National Institutes of Environmental Health Sciences [NIEHS]
National Toxicology Program [NTP]
We have developed a 1536-well cell-based assay for quantitative high throughput screening (qHTS) against a number of cell lines to determine in vitro cytotoxicity of small molecules. This particular assay uses a human lymphoblastoid cell line (LYMP2-023) purchased from Coriell Institute for Medical Research.
NCGC Assay Protocol Summary:
The CellTiter-Glo luminescent cell viability assay (Promega) is a homogeneous method to measure the number of viable cells in culture. The end point readout of this assay is based on quantitation of intracellular ATP, an indicator of metabolic activity, using the luciferase reaction. Luciferase catalyzes the oxidation of beetle Luciferin to oxyluciferin and light in the presence of ATP. The luminescent signal is proportional to amount of ATP present.
Using the CellTiter-Glo luminescent cell viability assay, the amount of cellular ATP was measured in the lymphoblastoid cell line with complete culture medium following compound treatment for 24 hours. The assay was performed in opaque white Kalypsys 1536-well plates. In the screen, tetraoctylammonium bromide was used as positive control. Library compounds were measured for their ability to cause acute toxicity in the cell line, as reflected by a decrease in intracellular ATP levels, in a concentration-dependent manner. […] AC50 values were determined from concentration-response data modeled with the standard Hill equation.
qHTS protocol for CellTiter Glo lymphoblastoid cellular assay
[Step] [Parameter] [Value] [Description]
1. Reagent; 5 uL; 2500 lymphoblastoid cells/well
2. Time; 5 hr; 37 C incubation
4. Controls; 23 nL; Tetraoctylammonium bromide 6.4pM to 92 uM
5. Time; 24 hr; 37 C incubation
6. Reagent; 5 uL; CellTiter Glo reagent
7. Time; 30 min; Room Temperature
8. Detection; Luminescence; Viewlux plate reader
Keywords: cell viability, cytotoxicity, lymphoblastoid cell line, luminescence, NTPHTS, NTPHTS_NCGC, NIEHS, DSSTox, MLSMR, MLSCN, NIH Roadmap, qHTS, NCGC
Potency means the concentration at half of the fitted maximal effect.

Structure (SMILES) | Potency
C=CCCCCCCC=C | inactive
CCCCC/C=C/C=C/C=O | 50.1 µM (active)
C(=C/c1ccccc1)/c1ccccc1 | inactive
CC(=O)c1ccccn1 | inactive
Cc1ccc2ncccc2c1 | inactive
CNC(=O)N(c1ccccc1)c1ccccc1 | inactive
C=Cc1ccc(C=C)cc1 | inactive
CCCCCCC(=O)O | inactive
CC(=O)c1ccccc1[N+](=O)[O-] | inactive
CC1CCCO1 (stereo not given) | inactive
CCNS(=O)(=O)c1ccc(C)cc1 | inactive
O=C1CCC(=O)O1 | inactive
C1CCCC1 | inactive
CCCCCNCCCCC | inactive
Nc1cc(Cl)c(N)c(Cl)c1 | inactive
NC(N)=S | inactive
O=[N+]([O-])c1ccc2nc[nH]c2c1 | inactive
c1ccc(Nc2ccccc2)cc1 | inactive
CCOC(=O)C(C)C(C)=O (stereo not given) | inactive
Cc1cc(C(=O)O)ccc1[N+](=O)[O-] | inactive

Structure (SMILES) | Potency
COc1ccc(N)c(OC)c1 | inactive
Cc1ccc2nc(-c3ccc(N)cc3)sc2c1S(=O)(=O)O | inactive
Nc1cccc([N+](=O)[O-])c1 | inactive
CC(CCl)OC(C)CCl (stereo not given) | inactive
O=C(O)c1ccccc1[N+](=O)[O-] | inactive
Cc1ccc(C)c(O)c1 | inactive
Cc1cc([N+](=O)[O-])ccc1N | inactive
ON=C1CCCCC1 | inactive
Cc1c(C(=O)O)cccc1[N+](=O)[O-] | inactive
NS(=O)(=O)O | inactive
Cc1ccc(C#N)cc1 | inactive
C=CCn1c(=O)n(CC=C)c(=O)n(CC=C)c1=O | inactive
Cc1cccc(C(=O)O)c1 | inactive
CCC1CO1 (stereo not given) | inactive
O=C(O)/C=C/C(=O)O | inactive
Nc1cccc2c(=O)[nH][nH]c(=O)c12 | inactive
FC(F)(F)c1cccc(Cl)c1 | inactive
Cc1ccc(Cl)cc1 | inactive
C=C(C)C(=O)OCCCCCC | inactive
Cc1cccc(C(=O)O)c1[N+](=O)[O-] | inactive
